# Assay results from PubChem BioAssay (NCI).
# The panel holds about 83,000 compounds, 20% with a hit somewhere; the sample as a whole holds those more often.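 Single-concentration screen, 48 h exposure, 96-well plates. Endpoint: percent growth. Below 10 = active.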 Values without a mark were called inactive. Activity calls are given as the source filed them.
# How the values were obtained:
# Test in all cases: NCI-60 one-dose screen, 48 h (100 = growth as untreated, 0 = no growth, -100 = all killed)
# Conditions in all cases: 10 µM unless noted
# [1] = tested on: SR leukemia
# [2] = tested on: RPMI-8226 leukemia
# [3] = tested on: OVCAR-8 ovarian
# [4] = tested on: OVCAR-5 ovarian
# [5] = tested on: OVCAR-4 ovarian
# [6] = tested on: SK-OV-3 ovarian
# [7] = tested on: IGROV1 ovarian
# [8] = tested on: OVCAR-3 ovarian
# [9] = tested on: HS 578T breast
# [10] = tested on: NCI/ADR-RES ovarian
# [11] = tested on: T-47D breast
# [12] = tested on: BT-549 breast
# [13] = tested on: MDA-MB-435 melanoma
# [14] = tested on: MCF7 breast
# [15] = tested on: HCT-116 colon
# [16] = tested on: KM12 colon
# [17] = tested on: SW-620 colon
# [18] = tested on: HCC-2998 colon
Structure (SMILES),growth [1],growth [2],growth [3],growth [4],growth [5],growth [6],growth [7],growth [8],growth [9],growth [10],growth [11],growth [12],growth [13],growth [14],growth [15],growth [16],growth [17],growth [18]
COc1cc(NCCC2CCCCN2)c2ncccc2c1OC (stereo unspecified),73.8%,68.2%,62.7%,115%,36.8%,116%,4.24% (active),4.97% (active),86.6%,81.7%,38%,91.6%,-62.6% (active),57.3%,46.9%,87.5%,–,–
CO[C@H](C(=O)[C@@H](O)[C@@H](C)O)[C@@H]1Cc2cc3cc(O[C@H]4C[C@@H](O[C@H]5C[C@@H](O)[C@H](O)C(C)O5)[C@H](O)C(C)O4)c(C)c(O)c3c(O)c2C(=O)[C@H]1O[C@H]1C[C@@H](O[C@H]2C[C@@H](O[C@H]3C[C@](C)(O)C(=O)C(C)O3)[C@@H](O)C(C)O2)[C@H](O)C(C)O1 (stereo partly specified),8.44% (active),-21% (active),2.48% (active),13.1%,8.45% (active),9.52% (active),12.2%,-12.5% (active),-13.8% (active),76%,-8.49% (active),–,-41.3% (active),6.66% (active),–,1.23% (active),8.29% (active),-9.52% (active)
Cc1nc(N)nc2c1CCC(Nc1ccccc1)S2 (stereo unspecified),59.2%,113%,103%,100%,114%,109%,111%,108%,103%,104%,101%,–,101%,104%,97%,110%,102%,104%
Cc1nn(-c2ccccc2)c2nc3c(nc12)C1=NCCN1C(c1ccc(Cl)cc1)N3 (stereo unspecified),6.3% (active),45.6%,87.5%,91%,80.3%,104%,88.8%,95.4%,60.7%,98.6%,75.1%,98.3%,51.5%,35.3%,68.8%,66%,–,-25.2% (active)
CC(=O)Oc1c(Cl)c(Cl)c(Cl)c(Cl)c1Cl,106%,73.4%,92.6%,100%,90.3%,91.4%,92%,107%,106%,93.4%,89.2%,95.4%,102%,93.8%,99.4%,103%,–,94.9%
COc1cc(OC)cc(-c2ccc(-c3ccc(C(=N)N)s3)s2)c1,-47.3% (active),-62.9% (active),-58.8% (active),-81% (active),-54.2% (active),-92.4% (active),-67.2% (active),-42.9% (active),-40.4% (active),-58% (active),-70.2% (active),–,-81.9% (active),-72.8% (active),-73.5% (active),-73.3% (active),-69.2% (active),-71.7% (active)
O=S1(=O)NCCN1CCNc1nccc(-c2c(-c3cccc(O)c3)nc3sccn23)n1,62.2%,102%,103%,91.9%,131%,97.4%,105%,108%,95.9%,107%,106%,135%,–,103%,97.8%,108%,127%,113%
CCNC(=O)c1ccc2c(c1)nc(-c1ccc(Cl)cc1)n2-c1cc(C(C)(C)C)[nH]n1,-11.8% (active),76.5%,77.1%,63.9%,70.9%,26.9%,47.7%,21.5%,59.7%,9.67% (active),51.7%,41.8%,-20.6% (active),14.7%,–,38.9%,–,63.4%
CCN(CC)CC(=O)Nc1c(C)ccc(N)c1C,151%,111%,105%,99.2%,99.1%,96.7%,95.4%,109%,105%,99.2%,96.6%,–,99.8%,92.4%,84%,114%,104%,96.8%
O/N=C1\c2ccccc2-c2ccc(Br)cc21,102%,105%,105%,113%,104%,113%,116%,118%,158%,115%,97.2%,115%,113%,–,114%,115%,–,102%
COc1cc(Nc2ncccc2/C=C/C(=O)c2cc(OC)c(OC)c(OC)c2)cc(OC)c1OC,9.53% (active),52.1%,71.4%,102%,83.1%,97.4%,87.1%,91.9%,99.5%,79.4%,34.1%,100%,–,9.35% (active),60.6%,71.1%,71.9%,93.5%
COc1ccc(C2=NNC(c3ccc(Oc4nc5c(c(=O)n(C)c(=O)n5C)n4C)c(OC)c3)C2)cc1 (stereo unspecified),62.7%,80.4%,94.4%,102%,98.1%,117%,105%,108%,89.4%,87.2%,86.3%,–,93%,87.6%,98.2%,97.6%,109%,102%
CS(=O)(=O)c1ccc(C(=O)N2N=C(c3ccccc3)CC2c2ccc3c(c2)OCO3)cc1 (stereo unspecified),90.9%,95.7%,100%,100%,99.3%,83.7%,96.2%,106%,95.7%,103%,78.5%,86.3%,113%,84.1%,81.7%,93.6%,–,–
CCSc1cnnc2ccccc12,94.2%,111%,104%,103%,103%,109%,128%,121%,117%,104%,107%,–,105%,108%,106%,113%,113%,101%
COc1cc(C2CC(c3ccc(C)cc3)=NN2C=O)ccc1Oc1ccnc2cc(Cl)ccc12 (stereo unspecified),96.6%,87.8%,60.3%,98%,95.8%,-15.4% (active),77.2%,39.5%,7.47% (active),65.8%,76%,43.8%,–,79.1%,46.5%,104%,102%,69.6%
O=C(Nc1ccncc1)C(=O)c1cn(S(=O)(=O)c2cccc(Cl)c2F)c2ccccc12,20%,50.2%,82.1%,101%,65.4%,97.3%,70.9%,74.7%,84.7%,59.3%,74.2%,62.1%,–,35.2%,31.3%,63.1%,59.6%,66.4%
CCOC(=O)Cn1c(-c2nonc2NC(=O)c2ccccc2F)nc2ccccc21,10.8%,40.6%,38.8%,75%,90.8%,75%,46.3%,56.7%,73.1%,55.7%,75.6%,–,49.3%,37%,22.9%,41.1%,38.5%,33.3%
CC(=O)Cc1ccccn1,108%,103%,110%,110%,106%,119%,107%,105%,107%,108%,108%,97.8%,–,97.8%,107%,105%,108%,111%
